Measurements: the supplement of paper PMC3545927
The list shows a part of the results. The hit rate among all sequences tested is not known here. A number with no mark means an inactive call.

B1: HC1011 (peptide)
chain: CALYREFDEMAGNASASA
B2: FS-159 (peptide)
chain: CAGDKRVKRRAGNASASA
B3: HC1125 (peptide)
chain: CAVSPTHYVPAGNASASA
B4: FS-591 (peptide)
chain: CAGDSRVMRWAGNASASA
B5: HC737 (peptide)
chain: CALSPRPISYAGNASASA
B6: FS-274 (peptide)
chain: CALVHRVKRRAGNASASA
B7: FS-1105 (peptide)
chain: CAVSPRVKRRAGNASASA
B8: TR5 (peptide)
chain: CALSPRTFHPAGNASASA
B9: FS-687 (peptide)
chain: CALSPRVKRIAGNASASA
B10: FS-1104 (peptide)
chain: CAVSPRVKRPAGNASASA
B11: EK10 (peptide)
chain: CAGDKELRTGAGNASASA
B12: NG9 (peptide)
chain: CALEVLFQGPAGNASASA
B13: HC133 (peptide)
chain: CAEVVESTWVAGNASASA

Molecular target: furin, P09958
Sequence (P09958 whole entry): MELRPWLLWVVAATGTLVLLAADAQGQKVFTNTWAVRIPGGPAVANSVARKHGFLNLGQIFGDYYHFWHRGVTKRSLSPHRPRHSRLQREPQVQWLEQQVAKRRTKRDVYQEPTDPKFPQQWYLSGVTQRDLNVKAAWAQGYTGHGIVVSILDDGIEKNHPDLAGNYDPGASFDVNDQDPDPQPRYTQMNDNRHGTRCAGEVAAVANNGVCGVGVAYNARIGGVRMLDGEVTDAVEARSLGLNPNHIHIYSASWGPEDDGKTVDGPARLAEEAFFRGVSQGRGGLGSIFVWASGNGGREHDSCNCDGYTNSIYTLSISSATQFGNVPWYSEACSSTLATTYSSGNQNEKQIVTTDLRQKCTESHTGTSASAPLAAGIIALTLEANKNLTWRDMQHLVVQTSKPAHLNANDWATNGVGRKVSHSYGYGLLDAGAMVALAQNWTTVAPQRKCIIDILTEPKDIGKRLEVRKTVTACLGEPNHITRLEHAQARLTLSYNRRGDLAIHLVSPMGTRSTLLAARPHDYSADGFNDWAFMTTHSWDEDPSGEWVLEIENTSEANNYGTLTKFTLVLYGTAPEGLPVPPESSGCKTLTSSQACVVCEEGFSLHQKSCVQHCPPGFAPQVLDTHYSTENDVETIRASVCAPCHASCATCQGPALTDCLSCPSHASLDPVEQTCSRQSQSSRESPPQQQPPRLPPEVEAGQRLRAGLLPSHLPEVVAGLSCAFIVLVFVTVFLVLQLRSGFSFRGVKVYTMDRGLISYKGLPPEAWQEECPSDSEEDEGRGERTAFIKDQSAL
Assay: furin cleavage Z-score vs untreated control; higher = more cleavage, active = 3.5 or more, inactive = 1 or less, 8 variable residues between constant flanks
Method in brief: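 The cleavage Z-score is the log read count relative to furin-free reactions, lowess-adjusted and scaled by median absolute deviation. Counts came from sequencing DNA released from bead-bound 8-mer peptide–cDNA fusions after digestion with purified furin for 7.5, 15 or 30 min.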
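Also: purified furin at 1:10 enzyme:substrate in 50 mM HEPES pH 7.5.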

Row | Sequence | furin cleavage Z-score (7.5 min) | furin cleavage Z-score (15 min) | furin cleavage Z-score (30 min)
1 | B1 | 0.989 | 0.494 | -1.47
2 | B2 | 8.54 (active) | 8.95 (active) | 8.22 (active)
3 | B3 | 0.189 | 0.58 | -0.874
4 | B4 | 0.599 | -0.204 | 0.578
5 | B5 | 0.872 | 0.348 | 0.915
6 | B6 | 13 (active) | 14.7 (active) | 10.7 (active)
7 | B7 | 6.42 (active) | 5.9 (active) | 5.56 (active)
8 | B8 | -0.266 | 0.174 | -0.959
9 | B9 | 8.46 (active) | 10.4 (active) | 8.69 (active)
10 | B10 | -1.44 | -0.535 | -0.559
11 | B11 | -0.528 | -3.59 | -0.0871
12 | B12 | -2.01 | -0.768 | -2.01
13 | B13 | 0.708 | -0.27 | -1.67
